# Inconclusive results are not listed. A call without a number means that no potency is given here. Values without a mark were called inactive. Active and inactive are the calls of the source. The call rests on the fitted dose curve; in most records, active means well fitted cell-killing curve with a large enough effect in the repeat runs; inconclusive means weak or mixed curves, or effect the other way; inactive means flat fitted curve, though single readings scatter.
# Assay: qHTS assay to identify small molecule antagonists of the constitutive androstane receptor (CAR) signaling pathway - cell viability counter screen (AID 1224837); further: nearly all actives have a fitted effect of over 45% in size
# Details: HepG2-CYP2B6-hCAR viability, CellTiter-Fluor, 23 h, co-treated with 50 nM CITCO; series mostly up to 92.4 µM
# Description: National Center for Advancing Translational Sciences [NCATS]
# NIH Chemical Genomics Center [NCGC]
# U.S. Environmental Protection Agency [EPA]
# National Institutes of Environmental Health Sciences [NIEHS]
# National Toxicology Program [NTP]
# U.S. Food and Drug Administration [FDA]
# The constitutive androstane receptor (CAR) is a nuclear receptor which regulates multiple drug metabolizing enzymes (DMEs) and transporters. Activating CAR will generally increase the transcription and subsequent translation of CYP2B6 and CYP3A4. These two DMEs represent about 50% of the drug metabolizing potential in the body. When CAR is deactivated, the metabolizing potential in the body will decrease, subsequently increasing the toxicity in the body or lowering the therapeutic potential of a pro-drug. Recently, there have also been studies performed indicating CARs role in energy metabolism and cancer therapy. Therefore, inhibiting CARs activity could have a potential effect on diabetes and cancer. Identifying environmental toxins and compounds which modulate CAR, through the use of the Tox21 10K compound collection, will be an important step in determining the toxicity and potential therapeutic effects these factors will have on the human body. To differentiate true CAR antagonists from cytotoxic substances, the assay is multiplexed with a cell viability assay.
# Tox21 Assay Protocol Summary:
# A double-stable (hCAR and CYP2B6-2.2kb) transfected cell line, derived from human hepatoma (HepG2) cells, was utilized for the duration of the quantitative high-throughput screens. The HepG2-CYP2B6-hCAR cells were dispensed at 2500 cells/4 uL/well in 1536-well white solid bottom plates using a Multidrop Combi. After the assay plates were incubated at 37 C/5% CO2 for 4 hrs, 23 nL of compounds at 15 concentrations (from 5-48 columns) or positive control (from 1 to 4 columns) were transferred to the assay plates using a Pintool station. One uL of CITCO (final concentration = 50 nM) was added, using a Flying Reagent Dispenser, inside each well. After a 23 hr incubation period at 37 C/5% CO2, 1 uL of CellTiter-Fluor reagent was added into each well of the assay plates using a Flying Reagent Dispenser. The fluorescence intensity in the plates was then measured using a ViewLux plate reader.
Structure (SMILES),Potency,"activity change, negative = cytotoxicity"
COP(=O)(OC)O/C(C)=C/C(=O)N(C)C,inactive,
O=C(Cl)C(Cl)(Cl)Cl,inactive,
CC1=C2[C@H]3OC(=O)[C@@H](C)[C@@H]3CC[C@@]2(C)C=CC1=O,inactive,
CCC(C)C(C)(COC(N)=O)COC(N)=O (stereo not given),inactive,
C=CCC1(C(C)CC)C(=O)NC(=O)NC1=O (stereo not given),inactive,
CCOC1Oc2ccc(OS(C)(=O)=O)cc2C1(C)C (stereo not given),inactive,
O=C(O)C(Cl)Br (stereo not given),inactive,
O=C(Cl)c1ccccc1,inactive,
CCCOC(=O)c1cncn1C(C)c1ccccc1 (stereo not given),inactive,
CN(CCO)CCO,inactive,
Clc1cc2c(cc1Cl)Oc1cc(Cl)c(Cl)cc1O2,,-2.86% [at 0.349 µM]
O=C(Cl)OCc1ccccc1,inactive,
ClC1=C(Cl)C2(Cl)C(CBr)CC1(Cl)C2(Cl)Cl (stereo not given),inactive,
CC(C)(N)Cc1ccccc1Cl,inactive,
CC(Cc1ccccc1)NCCn1cnc2c1c(=O)n(C)c(=O)n2C (stereo not given),inactive,
CCC(=O)c1ccc(Cl)cc1,inactive,
O=C(Cl)C(Cl)Cl,inactive,
Cl/C=C/CCl,inactive,
NC(=O)CS(=O)C(c1ccccc1)c1ccccc1 (stereo not given),inactive,
Clc1nc(Cl)nc(Nc2ccccc2Cl)n1,inactive,

Structure (SMILES),Potency,"activity change, negative = cytotoxicity"
CCNc1nc(Cl)nc(NC(C)(C)C)n1,inactive,
CCOC(=O)CC(SP(=S)(OC)OC)C(=O)OCC (stereo not given),inactive,
C(COCC1CO1)OCC1CO1 (stereo not given),inactive,
C#CC(C)(C)O,inactive,
O=S1(=O)OCCO1,inactive,
O=[N+]([O-])CCO,inactive,
COc1ccc2c(C(=O)c3ccc(Cl)cc3)c(C)n(CC(=O)O)c2c1,inactive,
CCCOc1nn(C(=O)NS(=O)(=O)c2ccccc2C(=O)OC)c(=O)n1C,inactive,
CCc1ccc(C2CCNCC2)cc1,inactive,
CCNP(=S)(OC)O/C(C)=C/C(=O)OC(C)C (stereo not given),inactive,
Cc1ccc2cc(C)ccc2c1,inactive,
OP(O)c1ccccc1,inactive,
ClC(Cl)(Cl)Cl,inactive,
CCOP(=S)(OCC)Oc1ccc(Cl)cc1Cl,inactive,
CC(C)(C)c1cc(O)ccc1O,inactive,
CCCCOC(C)=O,inactive,
O=P(O)(O)CN(CP(=O)(O)O)CP(=O)(O)O,inactive,
C[N+]1(C)CCCCC1,inactive,
O=C(O)CBr,inactive,
CC(C)[N+](C)(CCC(C(N)=O)(c1ccccc1)c1ccccc1)C(C)C,inactive,
